From ChEMBL document CHEMBL3988442, “University of Dundee, Small-Polar-MMV Screening Library” (2021)
Among all 48,000 compounds or so, about 13,000 (27%) showed an effect of 50% or more. The list shows a part of the results.

These molecules were tested on Wolbachia pipientis (assay: Anti-Wolbachia Cell-Based Screen). Conditions: 5 µM.
Format: functional
Design: scale not given: in the data most compounds retested in dose-response had high values

Row | SMILES | Percent Effect [%]
1 | CCNC(=O)C(C)NC(=O)Nc1ccccc1SC(F)(F)F (stereo not given) | -8.555
2 | Cn1ccc(C(=O)NC2CCC23CCN(Cc2ccc(F)cc2)CC3)c1.O=C(O)C(F)(F)F (stereo not given) | 104.6
3 | O[C@H]1COCCN(Cc2cccc(C(F)(F)F)c2)C1 | 1.348
4 | CN(C)Cc1nnc2n1CCN(Cc1cccnc1)C2 | -0.7549
5 | O=C(c1ccc[nH]1)N(Cc1ccc(O)cc1)CC1CC1 | -7.123
6 | CC(=O)N1CCC(NC2(Cc3cc(CN(C)C)on3)COC2)CC1 | -3.87
7 | O=C(Cc1cccc(F)c1)NCCCNC(=O)c1cccc(O)c1 | 95
8 | c1cnc(CC2COCCN(C3CCCCC3)C2)cn1 (stereo not given) | 106.9
9 | O=C(CC1CC1)N1C[C@H]2CN(CC3CC3)C(=O)[C@H]2C1 | -33.8
10 | CC(C)C(=O)N1CCC(NC2CCSCC2)C1 (stereo not given) | -5.859
11 | Cc1cc(C(=O)N2CCCC(n3cncn3)C2)c(C)n1C1CC1 (stereo not given) | 0.2394
12 | Clc1cccnc1N1CCC(NCc2cccc3cn[nH]c23)C1 (stereo not given) | 0.5809
13 | O=C1CCC(c2nc(C3CCN(C(=O)C4CC4)CC3)no2)N1 (stereo not given) | 107.7
14 | CCCc1[nH]n(C)c(=N)c1-c1ccc2c(c1)OCO2 | -1.578
15 | CCOC(C)c1nc(CN2CCN(Cc3cccnc3)CC2)cs1 (stereo not given) | -1.889
16 | CC(C)(C)c1noc(CCC(=O)N(CC2CCOC2)C2CC2)n1 (stereo not given) | 7.667
17 | Br.Cn1cc(CN2CCC(c3cc(COc4cccc(Cl)c4)[nH]n3)C2)cn1 (stereo not given) | 108.1
18 | COCCOc1ccc(NC(=O)N2CCCC2c2ccncc2)cn1 (stereo not given) | -3.019
19 | Cc1ncsc1C(=O)N1CCn2nc(CN3CCSCC3)cc2C1 | -3.157
20 | CCC(CC)(CNC(C)=O)NC(C)c1ccccc1 (stereo not given) | 1.082
21 | CC(C)Nc1ncnc2c1CCN(C(=O)Cc1ccccn1)CC2.O=C(O)C(F)(F)F | 17.78
22 | COc1ccc(CN2CC[C@@]3(C2)[C@H](O)CN(C)S3(=O)=O)cc1F | 137.9
23 | CC(NC(=O)NCCCn1cccn1)c1cccnc1 (stereo not given) | 14.81
24 | COc1cc(C)cc(C(C(=O)O)N(C)Cc2ccncc2C)c1OC (stereo not given) | 4.518
25 | Cc1cccnc1[C@]1(O)CC[C@H]2CN(Cc3cccc(Cl)c3Cl)C[C@H]21.O=C(O)CC(O)(CC(=O)O)C(=O)O | 135.1

Row | SMILES | Percent Effect [%]
26 | COC(=O)CCCN(C)C(c1cccnc1)c1ccc(F)cc1F (stereo not given) | -20.53
27 | COCC(=O)N1CCc2nc(NC(C)C)nc(NC(C)C)c2CC1 | 95.04
28 | Cc1ccsc1CN1CC2(CCN(C(=O)C3CC3)CC2)CC1C(=O)O (stereo not given) | -16.18
29 | Cc1cc(CN(C)Cc2csc(-c3cccs3)n2)n[nH]1 | -0.07399
30 | COc1ccc(C(=O)C2CCCN(c3cnccn3)C2)c(C)c1 (stereo not given) | -36.51
31 | CCC(O)(CNCc1ncc[nH]1)c1ccc(Br)cc1 (stereo not given) | -2.159
32 | O=C(O)C(F)(F)F.O=C(c1ccccc1)N1CCS(=O)(=O)[C@@H]2CCNCC[C@@H]21 | -7.979
33 | COCCOc1ccc(NC(=O)N2CCCC2c2ccsc2)cn1 (stereo not given) | -8.185
34 | Cc1cccc2[nH]c(C3CCCN3Cc3ccc(CO)o3)nc12 (stereo not given) | -7.499
35 | Cc1noc(C)c1C1CCCN1C(=O)CN1C(=O)OC(C)(C)C1=O (stereo not given) | 87.43
36 | Cn1ccc(NC(=O)NC2CCCN(c3ccccc3Cl)C2=O)n1 (stereo not given) | 10.36
37 | CN(C)C(=O)CN1CC[C@]2(CN(CC3CC3)C[C@H]2c2ccccc2)C1=O.O=C(O)C(F)(F)F | 97.34
38 | O=C1CCN(C(=O)C2(c3ccc(F)cc3)CCCC2)CCN1 | -16.8
39 | CCN(CC)C(=O)[C@@H]1C[C@H](N)CN1C(=O)c1cc2c([nH]c1=O)CCC2 | -7.026
40 | CC(=O)N1CCN(CCCSCc2ccccc2)CC1 | -1.866
41 | COCCNC(=O)CN1CC=C(n2c(C)nc(=O)c3ccccc32)CC1 | 80.87
42 | CCCS(=O)(=O)N1C[C@@H]2COC[C@]2(CN2CCOCC2)C1.O=C(O)C(F)(F)F | -7.734
43 | O=C(NCc1nc(C2CC2)no1)N1CCOC(c2cccc(F)c2)C1 (stereo not given) | -4.4
44 | CN(C)C(=O)c1cccc(CN2CCOC(Cn3cccn3)C2)c1 (stereo not given) | 104.7
45 | c1ccc2c(Cc3nnc([C@H]4CCN(C5CCOCC5)C4)o3)c[nH]c2c1 | 1.602
46 | Cc1c2nnn(CC(=O)N(C)C)c(=O)c2nn1C | 15.44
47 | CC(C)C(=O)NCCNC(=O)C(C)OCC(F)(F)F (stereo not given) | 2.033
48 | O=C(c1ccsc1)N1CCCC(c2cc(C(F)(F)F)[nH]n2)C1 (stereo not given) | 0.1242
49 | CN(Cc1cc(C2CC2)[nH]n1)C(=O)C(c1cccnc1)N1CCCC1 (stereo not given) | 5.078
50 | CC(C)c1cc(CN(C)C(=O)CN2CCCCC2=O)no1 | 112.2
